Assay [1] in a line: qHTS assay to identify small molecule agonists of the sonic hedgehog signaling (Shh) pathway (AID 1259368; calls by dose curve;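 also: NIH/3T3-derived 3T3Gli1-Luc cells carrying a stable Gli1-driven firefly luciferase reporter; series mostly up to about 92 µM; nearly all actives have a fitted effect of over 15% in size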). The procedure, abridged: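 Luminescence was read after 30 min at room temperature with luciferase reagent. Before that, 3T3Gli1-Luc cells (NIH/3T3 clone, stable Gli1-Luc reporter; 2,000/well) were exposed to compounds for 24 hr at 37C, 5% CO2, compounds being added 4 hr post-plating.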
(Quantitative high-throughput screening tests each substance at several concentrations.)

The nature of assay [2]: qHTS assay to identify small molecule antagonists of the sonic hedgehog signaling (Shh) pathway (AID 1259369; calls by dose curve; also: nearly all actives have a fitted effect of over 45% in size; also: potency is read from the fitted curve at half-maximal effect). The procedure, abridged:
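Antagonist mode: compound added to 3T3 Gli1-Luc cells followed by conditioned-medium stimulation, 24 h at 37 C, 5% CO2. Inhibition taken as loss of Gli1-driven luciferase luminescence.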

Assay [3] can be described thus: qHTS assay to identify small molecule agonists of the androgen receptor (AR) signaling pathway in the presence of an antagonist - cell viability counter screen (AID 1259379). Also: nearly all actives have a fitted effect of over 25% in size. Also: potency is read from the fitted curve at half-maximal effect.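 As to activity change, negative = cytotoxicity: MDA-kb2 human breast cancer cells carrying an MMTV luciferase reporter; series mostly up to about 92 µM.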 In short, it runs like this:
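Cytotoxicity counter-screen run in the same wells as the nilutamide-challenged (3.0 µM final) AR agonist assay in MDA-kb2 cells. Compounds tested at 15 concentrations for 16 h, 37 °C without CO2; CellTiter-Fluor fluorescence read.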

The nature of assay [4]: qHTS assay to identify small molecule agonists of the estrogen receptor beta (ER-beta) signaling pathway - cell viability counter screen (AID 1259380). Also: nearly all actives have a fitted effect of over 30% in size. Also: potency is read from the fitted curve at half-maximal effect. The procedure, abridged: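 Cell viability counter screen: CellTiter-Glo luminescence (30 min, room temperature) measured in the same wells as the beta-lactamase readout, after 16 hr compound exposure at 37C of ER-beta-bla HEK293T cells in 2% charcoal-stripped FBS medium.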

Assay [5] in a line: qHTS assay to identify small molecule antagonists of the estrogen receptor beta (ER-beta) signaling pathway - cell viability counter screen (AID 1259382). Also: nearly all actives have a fitted effect of over 55% in size. Also: potency is read from the fitted curve at half-maximal effect.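 As to activity change, negative = cytotoxicity: HEK293T cells carrying ER-beta-UAS-bla reporter stimulated with estradiol; series mostly up to about 92 µM.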 The procedure, abridged:
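Cytotoxicity was measured in the same wells by CellTiter-Glo luminescence after 30 min at room temperature. Cells were ER-beta-bla HEK293T in charcoal-stripped serum, given compound together with 1 nM E2 and incubated 16 h at 37C.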

The nature of assay [6]: qHTS assay to identify small molecule agonists or antagonists of the thyroid stimulating hormone receptor (TSHR) signaling pathway - wild type cell line counter screen (AID 1259384; calls by dose curve). In short, it runs like this:
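Wild-type HEK293 cells were plated 18 h at 37 C/5% CO2, pin-dosed with compound plus Ro20-1724 medium, held 30 min at room temperature, then given cAMP-d2 and anti-cAMP-cryptate; fluorescence was read after 1 h. Fifteen concentrations, triplicate.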

In assay [7] the target is Thyrotropin receptor (Homo sapiens) (UniProt P16473). Kind of assay: qHTS assay to identify small molecule antagonists of the thyroid stimulating hormone receptor (TSHR) signaling pathway (AID 1259385; calls by dose curve; also: nearly all actives have a fitted effect of over 20% in size; also: potency is read from the fitted curve at half-maximal effect). In short, it runs like this: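 TSHR-HEK293 cells were plated and held 18 h at 37C/5% CO2, then given compound plus Ro20-1724 and stimulated with TSH at 1.5 ng/mL final. After 30 min at room temperature, cAMP was detected with cAMP-d2/anti-cAMP-cryptate (1 h) by fluorescence.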
Sequence of Thyrotropin receptor (Homo sapiens) (P16473 whole entry, looked up): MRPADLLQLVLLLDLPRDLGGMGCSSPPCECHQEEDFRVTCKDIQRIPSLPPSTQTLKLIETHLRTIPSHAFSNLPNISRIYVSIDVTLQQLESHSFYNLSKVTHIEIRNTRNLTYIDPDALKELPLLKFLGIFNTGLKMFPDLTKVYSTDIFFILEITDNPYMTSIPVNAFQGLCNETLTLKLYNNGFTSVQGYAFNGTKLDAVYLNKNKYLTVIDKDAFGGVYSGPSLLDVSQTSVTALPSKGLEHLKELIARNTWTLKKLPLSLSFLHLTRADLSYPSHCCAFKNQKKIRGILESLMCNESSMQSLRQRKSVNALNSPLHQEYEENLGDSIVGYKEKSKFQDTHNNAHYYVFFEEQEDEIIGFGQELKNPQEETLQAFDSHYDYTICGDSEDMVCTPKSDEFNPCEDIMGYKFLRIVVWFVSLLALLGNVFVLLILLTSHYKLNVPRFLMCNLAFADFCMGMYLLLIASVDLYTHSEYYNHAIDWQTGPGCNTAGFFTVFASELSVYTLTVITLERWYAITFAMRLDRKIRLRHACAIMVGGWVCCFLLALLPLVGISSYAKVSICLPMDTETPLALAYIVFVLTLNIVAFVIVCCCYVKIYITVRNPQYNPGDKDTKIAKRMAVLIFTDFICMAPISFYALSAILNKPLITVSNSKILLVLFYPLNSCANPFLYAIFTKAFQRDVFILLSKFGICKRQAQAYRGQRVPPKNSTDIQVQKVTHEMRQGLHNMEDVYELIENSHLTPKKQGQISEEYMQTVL

Assay [8] can be described thus: qHTS assay to identify small molecule agonists of the estrogen receptor alpha (ER-alpha) signaling pathway in the presence of an antagonist - cell viability counter screen (AID 1259386). Also: nearly all actives have a fitted effect of over 30% in size. Also: potency is read from the fitted curve at half-maximal effect. As to activity change, negative = cytotoxicity: series mostly up to about 92 µM. In short, it runs like this: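 Compounds tested at 15 concentrations for 22 h at 37C alongside 10.0nM (final) ICI-182,780 antagonist, in VM7Luc4E2 cells grown in phenol red-free, charcoal-stripped medium. Viability read by CellTiter-Fluor fluorescence after 1 h reagent incubation.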

Assay [9] has as its target Progesterone receptor (Homo sapiens) (UniProt P06401). Kind of assay: qHTS assay to identify small molecule agonists of the progesterone receptor (PR) signaling pathway (AID 1346784; calls by dose curve; also: nearly all actives have a fitted effect of over 30% in size). In short, it runs like this: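 Seed PR-UAS-bla HEK 293T cells (2% charcoal-stripped FBS), incubate 6 hr at 37C; add compounds in DMSO, 16 hr at 37C; add LiveBLAzer B/G substrate, 2 hr RT; read fluorescence intensity.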

The target is the same in assay [10]. In words: qHTS assay to identify small molecule antagonists of the progesterone receptor (PR) signaling pathway (AID 1346795; active = well fitted inhibition curve with a large enough effect in the signal ratio in the repeat runs, not every such curve was filed as active; the % refers to the signal ratio; also: potency is read from the fitted curve at half-maximal effect). In short, it runs like this:
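Screening used a GripTite HEK293T line with PR-responsive UAS-beta-lactamase. Cells were challenged with compound in the presence of 1 nM R5020 final for 16 hr at 37C; B/G FRET substrate, 2 hr room temperature, fluorescence.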

Assay [11] in a line: qHTS assay to identify small molecule antagonists of the progesterone receptor (PR) signaling pathway - cell viability counter screen (AID 1346798). Also: nearly all actives have a fitted effect of over 50% in size. Also: potency is read from the fitted curve at half-maximal effect. As to activity change, negative = cytotoxicity: series mostly up to about 92 µM. The procedure, abridged:
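Measures cytotoxicity in parallel with the PR antagonist reporter read: HEK293T PR-UAS-bla cells get compound and R5020 for 16 hr, and remaining viable cells are quantified by CellTiter-Glo luminescence.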

Assay [12] is described as follows: qHTS assay to identify small molecule agonists of the progesterone receptor (PR) signaling pathway - cell viability counter screen (AID 1346799; calls by dose curve; also: nearly all actives have a fitted effect of over 45% in size; also: potency is read from the fitted curve at half-maximal effect). In short, it runs like this:
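Using the same plates as the PR reporter screen, HEK293T PR-UAS-bla cells received compounds for 16 hr at 37C and were then lysed with CellTiter-Glo; luminescence was read 30 min later at room temperature.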

Assay [13] is described as follows: qHTS assay to identify small molecule antagonists of the TGF-beta/Smad signaling pathway - cell viability counter screen (AID 1346824). Also: nearly all actives have a fitted effect of over 50% in size. The procedure, abridged: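 SBE-bla HEK 293T cells were plated overnight at 37 C, then given compounds in DMSO plus TGF-beta1 (added as 0.25 ng/mL solution) for 5 hr. After the bla read, CellTiter-Glo was added to the same wells and luminescence read after 30 min at room temperature.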

Assay [14] is described as follows: qHTS assay to identify small molecule agonists of the TGF-beta/Smad signaling pathway - cell viability counter screen (AID 1346829). Also: top concentration of the series differs between compounds; nearly all actives have a fitted effect of over 45% in size. The procedure, abridged: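 Tox21 qHTS format: SBE-bla HEK 293T cells treated with DMSO-dissolved compounds for 5 hr; CellTiter-Glo luminescence after 30 min at room temperature.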
A short description of assay [15]: qHTS assay to identify small molecule agonists of the TGF-beta/Smad signaling pathway (AID 1346859; active = well fitted activation curve with a large enough effect in the signal ratio in the repeat runs, not every such curve was filed as active; the % refers to the signal ratio; also: series mostly up to about 77 µM). The procedure, abridged:
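Beta-lactamase reporter activity downstream of Smad binding elements was measured in stably transfected HEK 293T cells; compounds were incubated for 5 hr, substrate for 2 hr at room temperature.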

The target of assay [16] is Thyrotropin-releasing hormone receptor (Homo sapiens) (UniProt P34981). In words: qHTS assay to identify small molecule antagonists of the thyrotropin-releasing hormone receptor (TRHR) signaling pathway (AID 1346877; active = well fitted inhibition curve with a large enough effect in the repeat runs, not every such curve was filed as active; also: series mostly up to about 51 µM). In short, it runs like this: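 Antagonist mode: after a 5 min room-temperature compound exposure, cells were stimulated with 1 nM (final) TRH. Dye-loaded TRHR-HEK293 cells were used, and calcium-dependent fluorescence was followed for 3 min, with 15-point titrations run in triplicate.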
Sequence of Thyrotropin-releasing hormone receptor (Homo sapiens) (P34981 whole entry, looked up): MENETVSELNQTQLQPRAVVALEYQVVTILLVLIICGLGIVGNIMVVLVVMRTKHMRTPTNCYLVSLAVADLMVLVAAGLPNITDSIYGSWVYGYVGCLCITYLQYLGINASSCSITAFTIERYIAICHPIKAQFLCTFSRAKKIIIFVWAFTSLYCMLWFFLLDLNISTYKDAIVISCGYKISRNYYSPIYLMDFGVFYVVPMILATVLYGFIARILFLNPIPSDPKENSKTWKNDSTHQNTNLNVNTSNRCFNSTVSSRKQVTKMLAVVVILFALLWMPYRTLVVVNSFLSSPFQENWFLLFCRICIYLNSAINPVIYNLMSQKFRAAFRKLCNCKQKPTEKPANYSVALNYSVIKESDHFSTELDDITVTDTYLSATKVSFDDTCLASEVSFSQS

Assay [17] concerns the target Estrogen receptor (Homo sapiens) (UniProt P03372). Kind of assay: qHTS assay to identify small molecule agonists of the estrogen receptor alpha (ER-alpha) signaling pathway in the presence of an antagonist (AID 1259383; calls by dose curve; also: top concentration of the series differs between compounds; nearly all actives have a fitted effect of over 15% in size). The procedure, abridged: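 Agonist-mode confirmation run in the presence of 10.0nM (final) ICI-182,780 antagonist. The reporter was ERE-driven luciferase in VM7Luc4E2 cells, grown in charcoal-stripped serum. Cells were exposed to 15-concentration compound series for 22hr, then ONE-Glo luminescence was read.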

The target in assay [18] is Androgen receptor (Homo sapiens) (UniProt P10275). In words: qHTS assay to identify small molecule agonists of the androgen receptor (AR) signaling pathway in the presence of an antagonist (AID 1259381; calls by dose curve; also: nearly all actives have a fitted effect of over 15% in size). The procedure, abridged:
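Agonist-mode confirmation run against 3.0 uM final nilutamide: compounds titrated at 15 concentrations onto MDA-kb2 MMTV-luciferase reporter cells. Luminescence measured with ONE-Glo following 16 hr incubation, 37C, 0% CO2.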

SMILES strings stand for the structures. “And” between values parts separate entries of the source, which are not always exact repeats. Identical values can stand only once. Unmarked numbers belong to inactive results. Results filed as inconclusive are left out. The source made the active and inactive calls. Unless noted, calls follow the shape of the dose curve; as a rule, active = well fitted curve in the direction sought with a large enough effect in the repeat runs; inconclusive = weak or mixed curves; inactive = no such curve, though single readings can be large; an effect the other way counts as inactive or inconclusive.
% is scaled to controls: 0 for no effect and ±100 for the full control effect.

Sequence of Estrogen receptor (Homo sapiens) (P03372 whole entry, looked up): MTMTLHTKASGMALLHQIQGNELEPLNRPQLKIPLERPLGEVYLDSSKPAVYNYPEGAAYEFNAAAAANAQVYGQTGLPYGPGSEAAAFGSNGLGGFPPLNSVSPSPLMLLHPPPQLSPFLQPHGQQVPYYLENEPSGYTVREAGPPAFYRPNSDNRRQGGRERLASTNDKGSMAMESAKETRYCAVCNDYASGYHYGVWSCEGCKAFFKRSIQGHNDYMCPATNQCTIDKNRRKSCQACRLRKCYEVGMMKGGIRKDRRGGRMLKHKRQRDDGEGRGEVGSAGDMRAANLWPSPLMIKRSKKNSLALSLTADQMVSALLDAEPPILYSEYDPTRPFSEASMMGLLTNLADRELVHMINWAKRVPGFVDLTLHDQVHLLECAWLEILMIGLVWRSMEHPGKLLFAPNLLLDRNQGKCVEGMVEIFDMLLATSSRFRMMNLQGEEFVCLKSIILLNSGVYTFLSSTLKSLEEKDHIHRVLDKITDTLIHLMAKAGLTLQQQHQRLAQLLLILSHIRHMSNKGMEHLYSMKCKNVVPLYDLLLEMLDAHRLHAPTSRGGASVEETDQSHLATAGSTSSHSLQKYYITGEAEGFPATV
Sequence of Progesterone receptor (Homo sapiens) (P06401 whole entry, looked up): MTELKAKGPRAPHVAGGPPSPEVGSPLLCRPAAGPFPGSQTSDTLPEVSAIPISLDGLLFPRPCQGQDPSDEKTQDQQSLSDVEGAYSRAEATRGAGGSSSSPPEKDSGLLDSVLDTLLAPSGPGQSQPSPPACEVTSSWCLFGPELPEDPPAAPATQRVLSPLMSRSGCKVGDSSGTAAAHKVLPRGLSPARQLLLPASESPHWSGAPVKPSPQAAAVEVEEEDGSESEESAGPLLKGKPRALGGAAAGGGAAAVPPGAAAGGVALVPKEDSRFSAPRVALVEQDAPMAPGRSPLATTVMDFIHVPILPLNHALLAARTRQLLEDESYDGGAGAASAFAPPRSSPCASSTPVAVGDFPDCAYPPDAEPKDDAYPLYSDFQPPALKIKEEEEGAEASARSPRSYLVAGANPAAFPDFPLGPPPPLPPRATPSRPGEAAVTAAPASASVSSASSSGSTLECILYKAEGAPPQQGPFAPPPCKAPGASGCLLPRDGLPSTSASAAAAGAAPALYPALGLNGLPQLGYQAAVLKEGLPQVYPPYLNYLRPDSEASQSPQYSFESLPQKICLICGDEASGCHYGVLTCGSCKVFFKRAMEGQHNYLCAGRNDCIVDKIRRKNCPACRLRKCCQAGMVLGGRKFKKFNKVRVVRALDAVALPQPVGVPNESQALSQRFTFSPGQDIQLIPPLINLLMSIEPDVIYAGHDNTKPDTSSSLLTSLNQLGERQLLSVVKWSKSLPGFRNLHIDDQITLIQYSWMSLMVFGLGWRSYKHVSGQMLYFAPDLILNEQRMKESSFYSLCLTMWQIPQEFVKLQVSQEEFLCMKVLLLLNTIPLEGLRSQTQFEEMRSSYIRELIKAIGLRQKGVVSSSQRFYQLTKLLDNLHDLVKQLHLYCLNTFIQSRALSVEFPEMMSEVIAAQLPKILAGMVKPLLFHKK
Sequence of Androgen receptor (Homo sapiens) (P10275 whole entry, looked up): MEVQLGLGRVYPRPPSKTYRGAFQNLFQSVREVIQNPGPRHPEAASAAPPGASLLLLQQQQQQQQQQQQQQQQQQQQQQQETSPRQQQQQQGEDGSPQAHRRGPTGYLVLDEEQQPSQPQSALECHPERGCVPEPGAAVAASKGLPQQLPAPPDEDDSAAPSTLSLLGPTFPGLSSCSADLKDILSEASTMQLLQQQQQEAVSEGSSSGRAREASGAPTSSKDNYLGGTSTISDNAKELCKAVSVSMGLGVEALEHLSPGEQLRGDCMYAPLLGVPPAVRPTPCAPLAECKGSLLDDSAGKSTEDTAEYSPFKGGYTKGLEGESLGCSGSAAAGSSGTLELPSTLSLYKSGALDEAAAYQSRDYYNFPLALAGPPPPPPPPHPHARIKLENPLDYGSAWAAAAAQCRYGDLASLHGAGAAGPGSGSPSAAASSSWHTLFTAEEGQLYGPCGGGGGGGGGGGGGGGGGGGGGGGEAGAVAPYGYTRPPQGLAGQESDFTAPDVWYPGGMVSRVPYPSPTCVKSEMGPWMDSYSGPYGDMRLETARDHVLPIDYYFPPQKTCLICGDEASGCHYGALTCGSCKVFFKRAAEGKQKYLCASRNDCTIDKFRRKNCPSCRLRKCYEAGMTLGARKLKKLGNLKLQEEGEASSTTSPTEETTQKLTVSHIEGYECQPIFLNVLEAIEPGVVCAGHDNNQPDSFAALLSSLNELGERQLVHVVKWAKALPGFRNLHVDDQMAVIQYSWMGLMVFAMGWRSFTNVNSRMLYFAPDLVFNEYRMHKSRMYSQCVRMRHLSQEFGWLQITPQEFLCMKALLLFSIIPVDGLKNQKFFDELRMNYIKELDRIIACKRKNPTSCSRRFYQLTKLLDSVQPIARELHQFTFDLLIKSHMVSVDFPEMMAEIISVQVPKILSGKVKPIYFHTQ

In the case of `CN(C)CCCN1c2ccccc2CCc2ccc(Cl)cc21`, the molecule was called inactive in assay [1], in assay [6], in assay [14], in [15] and in [16]. For the same molecule, the Potency is 15.4 µM (active) and 11.9 µM (active) in assay [2]; 48.6 µM (active) and 33.5 µM (active) in assay [3]; 24.3 µM (active) and 21.1 µM (active) in [4]; 24.3 µM (active) and 18.8 µM (active) in assay [5]; 68.6 µM (active) and 29.8 µM (active) in assay [7]; 68.6 µM (active) in [8]. Further, the Potency was 26.6 µM (active) in assay [10]; 34.4 µM (active) and 29.8 µM (active) in [11]; 30.6 µM (active) and 23.7 µM (active) in [12]. Further, the Potency result in assay [9] and in [13] was “inactive” each time.

Regarding `O=C1OC(=O)C2CCCCC12` (stereo unspecified), the call in assay [1], in [14] and in assay [15] was inactive. Further, the Potency entry in [2], in [3], in assay [4], in [5], in assay [17] and in [8] was “inactive” each time. Also, the Potency entry in assay [9], in [10], in assay [11], in assay [12] and in assay [13] was “inactive” each time.

Take `N=C(N)c1ccc2cc(OC(=O)c3ccc(N=C(N)N)cc3)ccc2c1`: the call in assay [1], in assay [14], in assay [15] and in assay [16] was inactive. In addition, the Potency result in assay [2], in assay [3], in assay [4], in [18], in assay [5] and in assay [17] was “inactive” in each case. For the same molecule, the Potency entry in assay [8], in assay [9], in assay [10], in assay [11], in assay [12] and in [13] was “inactive” throughout.

For `CCCc1cc(C(N)=S)ccn1`, the outcome in assay [1], in assay [6], in [14] and in assay [15] was inactive. For the same molecule, the Potency entry in assay [2], in assay [3], in assay [4], in assay [5], in assay [17] and in assay [7] was “inactive” each time. Further, the Potency result in assay [8], in assay [9], in assay [10], in [11], in assay [12] and in assay [13] was “inactive” each time.

Turning to `N[C@H](C(=O)O)c1ccc(O)cc1`, in assay [1], the activity change was -0.267% [at 18.9 µM]. Besides, the Potency entry in assay [2], in assay [10] and in [11] was “inactive” each time. The activity change, negative = cytotoxicity in [3] was 0.253% [at 19 µM]; in [4] it was 9.39% [at 19 µM]; in assay [5] it was 3.71% [at 19 µM]; in [8] it was 3.8% [at 19 µM]; in assay [12], -6.4% [at 19 µM]; in [14], -0.107% [at 15.8 µM]. Also, the activation is 0.585% [at 19 µM] in [17], -0.625% [at 19 µM] in [9] and -1.41% [at 15.8 µM] in [15]. Also, in assay [6], the cAMP activity change is 3.37% [at 18.9 µM]. The activity change, negative = inhibition in assay [7] was -2.34% [at 19 µM]. Moreover, in assay [13], the viability change, negative = cytotoxic was 1.75% [at 15.8 µM]. Besides, in assay [16], the activity, negative = inhibition was 3.01% [at 10.5 µM].

As to `CCCCC/C=C\CCC=O`, the result in assay [1], in [6], in assay [14], in assay [15] and in assay [16] was inactive. Also, the Potency result in [2], in [3], in [4], in assay [5], in assay [17] and in assay [7] was “inactive” throughout. For the same molecule, the Potency entry in assay [8], in assay [9], in assay [10], in assay [11] and in assay [13] was “inactive” throughout.

As to `CCCCCOC(=O)CCCCC`, the molecule was called inactive in assay [1], in assay [14], in assay [15] and in assay [16]. Also, the Potency result in assay [2], in assay [3], in [4], in assay [5], in [17] and in [8] was “inactive” in each case. Besides, the Potency result in assay [9], in assay [10], in [11], in assay [12] and in [13] was “inactive” each time.

For `OCCOc1ccc(OCCO)cc1`, the outcome in [1], in [6], in assay [14] and in [15] was inactive. Also, the Potency entry in assay [2], in assay [3], in [4], in assay [5], in assay [17] and in assay [7] was “inactive” throughout. The Potency entry in [8], in assay [9], in assay [10], in [11], in [12] and in assay [13] was “inactive” throughout.

The values are drawn from PubChem BioAssay (Tox21).
